# Assay results as given in PubChem BioAssay AID493185 (National Center for Advancing Translational Sciences (NCATS), 2011).
# Unmarked numbers belong to inactive results. Calls follow the shape of the dose curve; as a rule, active = well fitted activation curve with a large enough effect; inconclusive = small, poorly fitted or top-dose-only effect; inactive = no such curve, though single readings can be large or run the other way.
# Test: Counterscreen for Identifying a Potential Treatment of Ataxia-Telangiectasia: Hit Validation; also: 0% is about no effect
# Settings: cell-free AlphaLISA/AlphaScreen artifact counterscreen, PBS only, no cells; series mostly up to 76.9 µM; activation: at the top concentration
# Outline: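 Cell-free AlphaLISA counterscreen: compounds (up to 76.7 uM final) in PBS with detection mix of anti-pKAP1 and anti-KAP1 antibodies on donor/acceptor beads plus lysis buffer, incubated 6 hr at 25C before AlphaScreen read.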
row,Compound,activation [%]
1,Cc1ccc(OCC(=O)N(Cc2cccs2)C2CCS(=O)(=O)C2)cc1C (stereo not drawn),0.752
2,O=C(NC(=O)c1c(F)cccc1F)Nc1ccccc1SC(F)F,9.02
3,O=C(C[n+]1ccc2c(c1)nnn2-c1ccccc1)c1ccc(Cl)cc1,-17.7
4,CCOC(=O)c1c(CSc2ccsc2)n(C)c2cc(Br)c(O)c(CN(C)C)c12,-23.8
5,CNC(=O)c1ccc(-c2cc3onc(-c4ccccc4)c3c(=O)n2C)cc1,-19.2
6,COc1ccc(CNC(=O)CN2C(=O)CSc3ccc(S(=O)(=O)N4CCOCC4)cc32)c(OC)c1,-11.3
7,C=CS(=O)(=O)c1sc(Cl)c(N2CCOCC2)c1[N+](=O)[O-],-5.74
8,O=C(OCCc1cc2ccccc2c(=O)o1)c1cccc(Br)c1,3.08
9,COc1ccc(Nc2cc3n(c(=O)n2)CCc2cc(OC)c(OC)cc2-3)cc1,-4.51
10,Cc1ccc(C(=O)N/C(=C\c2ccco2)C(=O)NC2CCS(=O)(=O)C2)cc1 (stereo not drawn),-5.26
11,CCOC(=O)CNS(=O)(=O)Cc1ccccc1,6.77
12,Brc1c(C[n+]2ccccc2)nc2ccccn12,23.3
13,O=C1/C(=C/c2ccc(N3CCOCC3)o2)SC(=Nc2ccccc2)N1CCc1c[nH]c2ccccc12,-13.1
14,CC1=NN(C(C#N)c2ccc([N+](=O)[O-])cc2)C(C)(C)C1 (stereo not drawn),-3.08
15,O=C(Nc1ccc(N2CCCC2)cc1)c1ccc(Cl)cc1Cl,-6.77
16,CCCN1C2CCCC1CC(NC(=S)Nc1cccc(C)c1C)C2 (stereo not drawn),5.38
17,O=c1c(-c2ccc(Cl)cc2)c[nH]n1-c1ccccc1,-4.1
18,Cc1ccc(C2(C)NC(=O)N(CC(=O)Nc3ccccc3N3CCCC3)C2=O)cc1 (stereo not drawn),-10.7
